In the supplement of paper PMC11732987, “Enantioselective OTUD7B fragment discovery through chemoproteomics screening and high-throughput optimisation” (Communications Chemistry, 2025):

Key:
Experiment in all cases: log2 ratio of Biotin-Ahx-Ub-VS probe labelling (fragment/DMSO); higher = less target engagement (more negative = stronger competition), active = hit call of the paper (q ≤ 0.05, log2 ratio ≤ -1)
Conditions in all cases: compound concentration: 200 uM; treatment time: 3 h
USP42 = molecular target: T1, USP42 (UniProt Q9H9J4)
T1 sequence (whole entry): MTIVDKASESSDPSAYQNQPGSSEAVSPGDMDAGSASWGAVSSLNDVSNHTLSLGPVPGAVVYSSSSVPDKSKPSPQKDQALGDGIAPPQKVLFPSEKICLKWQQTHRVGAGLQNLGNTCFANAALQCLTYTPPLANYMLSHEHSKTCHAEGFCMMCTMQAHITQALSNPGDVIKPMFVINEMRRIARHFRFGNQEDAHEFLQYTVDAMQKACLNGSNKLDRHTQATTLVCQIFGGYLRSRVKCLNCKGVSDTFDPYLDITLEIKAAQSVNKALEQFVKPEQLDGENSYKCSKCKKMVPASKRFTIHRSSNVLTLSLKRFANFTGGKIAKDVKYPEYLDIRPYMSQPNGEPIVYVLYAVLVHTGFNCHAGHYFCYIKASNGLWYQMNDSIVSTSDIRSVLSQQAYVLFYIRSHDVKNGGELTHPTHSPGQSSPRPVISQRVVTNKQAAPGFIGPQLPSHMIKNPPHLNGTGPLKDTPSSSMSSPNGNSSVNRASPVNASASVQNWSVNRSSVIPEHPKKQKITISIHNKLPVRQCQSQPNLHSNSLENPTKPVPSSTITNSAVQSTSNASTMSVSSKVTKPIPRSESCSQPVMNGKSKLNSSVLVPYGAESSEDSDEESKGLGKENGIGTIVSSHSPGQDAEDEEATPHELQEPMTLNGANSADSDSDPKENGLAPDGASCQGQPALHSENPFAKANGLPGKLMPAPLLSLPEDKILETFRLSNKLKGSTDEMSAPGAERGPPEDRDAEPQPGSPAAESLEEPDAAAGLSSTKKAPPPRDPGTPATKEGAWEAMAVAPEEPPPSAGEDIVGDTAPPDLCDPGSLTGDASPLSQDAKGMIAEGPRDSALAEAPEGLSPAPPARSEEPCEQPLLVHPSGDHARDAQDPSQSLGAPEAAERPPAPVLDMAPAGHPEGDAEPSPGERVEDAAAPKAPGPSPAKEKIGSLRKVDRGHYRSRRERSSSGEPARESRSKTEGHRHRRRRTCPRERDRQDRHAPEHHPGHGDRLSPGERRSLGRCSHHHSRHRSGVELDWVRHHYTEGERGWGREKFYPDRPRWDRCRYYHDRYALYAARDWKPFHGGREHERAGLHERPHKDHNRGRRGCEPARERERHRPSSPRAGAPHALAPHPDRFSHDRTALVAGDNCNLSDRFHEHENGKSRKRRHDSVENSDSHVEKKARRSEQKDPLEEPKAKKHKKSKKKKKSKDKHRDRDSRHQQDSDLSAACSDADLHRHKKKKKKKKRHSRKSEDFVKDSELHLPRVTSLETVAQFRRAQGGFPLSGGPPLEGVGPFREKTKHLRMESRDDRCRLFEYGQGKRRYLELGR
Outline: (§1)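 Each value is an average log2 ratio of fragment to vehicle, tested by unpaired t-test. The underlying Spectronaut label-free quantities were global-median-normalised, and only proteins with ≥2 unique peptides were included. Triplicate HEK293T lysate samples (495 µg) were exposed to fragment at 200 µM or vehicle for 3 h, then to Biotin-Ahx-Ub-VS at 0.5 µM final for 1 h, before NeutrAvidin enrichment of labelled DUBs, LysC and trypsin digestion, and diaPASEF LC-MS/MS.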

USP46 = USP46 (UniProt P62068)
Outline: as §1

USP47 = molecular target: T2, USP47 (UniProt Q96K76)
T2 sequence (whole entry): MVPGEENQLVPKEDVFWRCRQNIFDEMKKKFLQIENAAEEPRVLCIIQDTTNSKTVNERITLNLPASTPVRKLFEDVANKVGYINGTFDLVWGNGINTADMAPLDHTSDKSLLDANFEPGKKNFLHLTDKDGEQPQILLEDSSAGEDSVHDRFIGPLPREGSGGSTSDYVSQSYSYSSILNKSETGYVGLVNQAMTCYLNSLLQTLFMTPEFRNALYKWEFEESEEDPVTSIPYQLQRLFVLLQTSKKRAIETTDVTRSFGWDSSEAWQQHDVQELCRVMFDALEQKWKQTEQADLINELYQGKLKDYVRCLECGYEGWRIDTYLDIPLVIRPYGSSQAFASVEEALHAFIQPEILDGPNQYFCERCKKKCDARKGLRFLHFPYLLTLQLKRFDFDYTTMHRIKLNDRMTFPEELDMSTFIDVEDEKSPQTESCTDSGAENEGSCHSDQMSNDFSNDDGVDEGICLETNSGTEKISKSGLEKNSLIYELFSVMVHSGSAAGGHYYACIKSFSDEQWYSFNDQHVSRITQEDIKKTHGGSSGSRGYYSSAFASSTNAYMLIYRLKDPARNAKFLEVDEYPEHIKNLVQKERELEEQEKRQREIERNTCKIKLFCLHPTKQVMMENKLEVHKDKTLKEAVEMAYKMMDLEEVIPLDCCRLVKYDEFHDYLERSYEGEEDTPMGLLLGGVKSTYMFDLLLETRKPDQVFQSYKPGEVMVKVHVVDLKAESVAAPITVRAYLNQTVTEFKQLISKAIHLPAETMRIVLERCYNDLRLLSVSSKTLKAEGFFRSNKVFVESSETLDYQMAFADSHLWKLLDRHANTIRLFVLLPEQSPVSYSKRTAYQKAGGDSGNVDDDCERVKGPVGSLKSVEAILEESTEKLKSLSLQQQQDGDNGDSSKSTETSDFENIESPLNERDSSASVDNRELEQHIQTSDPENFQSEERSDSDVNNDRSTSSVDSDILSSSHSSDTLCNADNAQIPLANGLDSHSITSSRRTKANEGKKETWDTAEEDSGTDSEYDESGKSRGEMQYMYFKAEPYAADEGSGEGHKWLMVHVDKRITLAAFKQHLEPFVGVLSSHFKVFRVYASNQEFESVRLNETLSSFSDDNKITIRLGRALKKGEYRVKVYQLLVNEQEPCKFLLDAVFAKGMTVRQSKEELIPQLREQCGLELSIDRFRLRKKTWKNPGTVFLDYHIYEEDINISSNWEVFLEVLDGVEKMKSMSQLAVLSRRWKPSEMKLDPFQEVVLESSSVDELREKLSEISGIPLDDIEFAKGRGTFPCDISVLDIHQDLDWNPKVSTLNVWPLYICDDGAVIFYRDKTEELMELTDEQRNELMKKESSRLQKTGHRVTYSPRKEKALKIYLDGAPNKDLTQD
Outline: as §1

USP48 = molecular target: T3, USP48 (UniProt Q86UV5)
T3 sequence (whole entry): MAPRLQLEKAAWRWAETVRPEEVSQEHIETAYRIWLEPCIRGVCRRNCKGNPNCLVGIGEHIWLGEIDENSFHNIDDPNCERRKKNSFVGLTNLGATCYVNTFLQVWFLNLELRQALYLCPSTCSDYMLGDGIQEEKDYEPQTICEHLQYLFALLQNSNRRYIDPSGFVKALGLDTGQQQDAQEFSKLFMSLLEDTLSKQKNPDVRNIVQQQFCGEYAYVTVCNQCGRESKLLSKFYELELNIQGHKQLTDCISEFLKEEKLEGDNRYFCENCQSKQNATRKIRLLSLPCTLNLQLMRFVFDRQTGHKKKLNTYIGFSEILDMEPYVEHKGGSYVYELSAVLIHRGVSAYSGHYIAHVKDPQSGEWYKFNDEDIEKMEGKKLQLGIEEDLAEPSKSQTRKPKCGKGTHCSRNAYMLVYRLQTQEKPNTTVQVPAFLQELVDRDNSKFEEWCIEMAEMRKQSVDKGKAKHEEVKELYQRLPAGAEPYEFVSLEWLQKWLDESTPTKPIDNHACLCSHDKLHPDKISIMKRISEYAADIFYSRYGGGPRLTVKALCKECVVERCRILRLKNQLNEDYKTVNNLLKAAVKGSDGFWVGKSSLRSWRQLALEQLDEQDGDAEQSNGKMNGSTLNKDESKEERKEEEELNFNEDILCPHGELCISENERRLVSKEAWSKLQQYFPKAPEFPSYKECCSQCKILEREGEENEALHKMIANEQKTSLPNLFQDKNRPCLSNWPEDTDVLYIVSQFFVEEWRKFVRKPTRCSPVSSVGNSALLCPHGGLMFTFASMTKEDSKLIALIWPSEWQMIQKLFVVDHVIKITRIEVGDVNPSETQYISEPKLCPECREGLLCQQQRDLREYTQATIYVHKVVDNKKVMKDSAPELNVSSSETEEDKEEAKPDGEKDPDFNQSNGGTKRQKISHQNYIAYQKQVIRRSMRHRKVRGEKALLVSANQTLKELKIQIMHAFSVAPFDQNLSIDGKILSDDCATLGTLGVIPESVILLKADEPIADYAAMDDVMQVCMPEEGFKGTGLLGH
Outline: as §1

USP5 = molecular target: T4, USP5 (UniProt P45974)
T4 sequence (whole entry): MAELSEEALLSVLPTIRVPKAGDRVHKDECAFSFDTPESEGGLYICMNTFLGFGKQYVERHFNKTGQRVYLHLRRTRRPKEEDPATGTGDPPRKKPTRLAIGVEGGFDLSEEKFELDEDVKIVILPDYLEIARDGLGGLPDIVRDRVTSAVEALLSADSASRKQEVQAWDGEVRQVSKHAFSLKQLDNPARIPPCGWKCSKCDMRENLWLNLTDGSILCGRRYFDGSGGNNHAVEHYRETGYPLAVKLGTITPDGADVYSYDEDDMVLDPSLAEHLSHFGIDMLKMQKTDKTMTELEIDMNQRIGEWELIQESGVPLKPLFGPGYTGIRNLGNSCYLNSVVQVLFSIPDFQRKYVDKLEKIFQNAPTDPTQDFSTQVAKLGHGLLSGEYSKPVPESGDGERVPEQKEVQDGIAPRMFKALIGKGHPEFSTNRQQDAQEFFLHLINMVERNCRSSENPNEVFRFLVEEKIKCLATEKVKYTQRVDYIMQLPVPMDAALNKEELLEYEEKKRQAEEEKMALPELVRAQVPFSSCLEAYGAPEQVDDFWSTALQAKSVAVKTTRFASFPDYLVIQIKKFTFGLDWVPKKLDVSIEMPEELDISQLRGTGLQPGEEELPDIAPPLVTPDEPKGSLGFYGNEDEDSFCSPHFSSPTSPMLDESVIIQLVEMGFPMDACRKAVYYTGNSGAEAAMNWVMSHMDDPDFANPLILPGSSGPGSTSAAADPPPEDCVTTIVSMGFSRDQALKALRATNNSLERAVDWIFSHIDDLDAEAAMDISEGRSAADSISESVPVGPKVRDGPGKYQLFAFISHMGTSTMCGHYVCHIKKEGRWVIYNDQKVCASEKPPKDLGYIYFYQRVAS
Outline: as §1

USP54 = USP54 (UniProt Q70EL1)
Outline: as §1

USP7 = USP7 (UniProt Q93009)
Outline: as §1

USP8 = molecular target: T5, USP8 (UniProt P40818)
T5 sequence (whole entry): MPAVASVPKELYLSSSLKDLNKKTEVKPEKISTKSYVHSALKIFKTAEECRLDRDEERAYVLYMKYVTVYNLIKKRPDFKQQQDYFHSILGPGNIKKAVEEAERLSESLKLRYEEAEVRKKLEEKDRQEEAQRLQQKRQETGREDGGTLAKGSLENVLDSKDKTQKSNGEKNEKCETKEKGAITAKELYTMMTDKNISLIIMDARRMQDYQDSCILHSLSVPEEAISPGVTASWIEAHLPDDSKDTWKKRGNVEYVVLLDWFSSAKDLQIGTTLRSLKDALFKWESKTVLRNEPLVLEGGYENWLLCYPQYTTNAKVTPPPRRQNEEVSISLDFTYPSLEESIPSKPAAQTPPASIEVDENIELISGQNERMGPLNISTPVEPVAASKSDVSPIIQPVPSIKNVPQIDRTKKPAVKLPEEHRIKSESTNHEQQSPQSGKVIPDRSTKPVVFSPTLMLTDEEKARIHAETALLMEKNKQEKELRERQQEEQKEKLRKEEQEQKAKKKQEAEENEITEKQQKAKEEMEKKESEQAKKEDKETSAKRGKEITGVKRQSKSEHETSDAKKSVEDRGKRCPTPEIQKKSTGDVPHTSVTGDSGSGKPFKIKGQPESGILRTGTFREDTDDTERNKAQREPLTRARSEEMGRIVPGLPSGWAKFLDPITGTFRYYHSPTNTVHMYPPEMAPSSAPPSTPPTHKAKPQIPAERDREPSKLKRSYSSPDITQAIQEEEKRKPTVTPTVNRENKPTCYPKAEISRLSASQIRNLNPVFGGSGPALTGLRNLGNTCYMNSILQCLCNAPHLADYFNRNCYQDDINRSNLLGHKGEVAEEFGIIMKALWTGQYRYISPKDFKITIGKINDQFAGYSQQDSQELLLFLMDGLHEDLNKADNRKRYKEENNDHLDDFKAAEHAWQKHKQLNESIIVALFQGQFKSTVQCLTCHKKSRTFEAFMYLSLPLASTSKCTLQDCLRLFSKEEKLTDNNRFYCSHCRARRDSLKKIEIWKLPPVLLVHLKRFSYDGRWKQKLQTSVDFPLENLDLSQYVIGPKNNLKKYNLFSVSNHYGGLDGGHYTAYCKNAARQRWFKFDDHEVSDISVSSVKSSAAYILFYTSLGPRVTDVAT
Outline: as §1

USP9X = USP9X (UniProt Q93008)
Outline: as §1

UniProt O00487 = molecular target: UniProt O00487
Outline: as §1

Measured: log2 ratio of Biotin-Ahx-Ub-VS probe labelling

USP54, sequence (Q70EL1 whole entry): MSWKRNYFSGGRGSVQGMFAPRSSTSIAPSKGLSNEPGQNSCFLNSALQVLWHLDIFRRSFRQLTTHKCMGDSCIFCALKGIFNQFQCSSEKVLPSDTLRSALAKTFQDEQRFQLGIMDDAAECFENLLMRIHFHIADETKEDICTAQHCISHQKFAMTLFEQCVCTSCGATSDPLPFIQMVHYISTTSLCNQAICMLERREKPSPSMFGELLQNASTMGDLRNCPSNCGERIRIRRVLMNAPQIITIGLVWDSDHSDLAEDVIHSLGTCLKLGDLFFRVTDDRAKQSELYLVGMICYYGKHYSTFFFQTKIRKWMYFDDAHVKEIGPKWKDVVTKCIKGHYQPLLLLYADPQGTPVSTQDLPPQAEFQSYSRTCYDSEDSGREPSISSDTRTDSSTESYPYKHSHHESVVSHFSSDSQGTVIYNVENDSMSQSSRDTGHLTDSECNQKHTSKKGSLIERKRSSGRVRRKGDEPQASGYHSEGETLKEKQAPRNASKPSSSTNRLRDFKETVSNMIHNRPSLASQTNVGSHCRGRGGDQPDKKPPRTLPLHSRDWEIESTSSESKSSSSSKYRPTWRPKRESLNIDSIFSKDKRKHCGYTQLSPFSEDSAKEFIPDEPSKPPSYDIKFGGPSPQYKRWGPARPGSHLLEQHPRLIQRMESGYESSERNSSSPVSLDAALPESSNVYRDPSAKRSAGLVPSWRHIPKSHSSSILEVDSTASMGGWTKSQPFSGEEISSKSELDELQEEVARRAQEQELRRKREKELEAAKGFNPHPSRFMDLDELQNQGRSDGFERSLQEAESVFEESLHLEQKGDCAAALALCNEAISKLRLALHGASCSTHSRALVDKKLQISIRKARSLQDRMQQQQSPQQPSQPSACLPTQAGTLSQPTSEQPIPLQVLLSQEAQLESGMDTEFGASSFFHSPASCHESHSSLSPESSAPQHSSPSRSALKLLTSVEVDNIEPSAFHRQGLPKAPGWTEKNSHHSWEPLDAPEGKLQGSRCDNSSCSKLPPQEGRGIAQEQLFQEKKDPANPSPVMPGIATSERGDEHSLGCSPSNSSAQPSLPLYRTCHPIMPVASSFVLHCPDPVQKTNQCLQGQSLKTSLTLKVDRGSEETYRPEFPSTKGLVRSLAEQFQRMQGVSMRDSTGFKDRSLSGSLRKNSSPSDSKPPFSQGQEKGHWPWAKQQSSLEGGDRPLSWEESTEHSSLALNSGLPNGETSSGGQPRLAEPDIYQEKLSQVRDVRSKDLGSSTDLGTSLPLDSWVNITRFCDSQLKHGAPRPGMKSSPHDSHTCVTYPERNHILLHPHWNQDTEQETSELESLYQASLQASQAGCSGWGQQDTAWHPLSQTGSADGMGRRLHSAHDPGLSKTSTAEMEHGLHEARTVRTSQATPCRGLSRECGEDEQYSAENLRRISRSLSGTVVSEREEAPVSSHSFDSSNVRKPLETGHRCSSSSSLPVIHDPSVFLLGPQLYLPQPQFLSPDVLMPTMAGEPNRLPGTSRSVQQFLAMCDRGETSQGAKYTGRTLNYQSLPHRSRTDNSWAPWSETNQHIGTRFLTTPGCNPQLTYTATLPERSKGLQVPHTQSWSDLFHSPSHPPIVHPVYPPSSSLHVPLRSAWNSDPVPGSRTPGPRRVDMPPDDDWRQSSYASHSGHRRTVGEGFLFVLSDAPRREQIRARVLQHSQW
USP46, sequence (P62068 whole entry): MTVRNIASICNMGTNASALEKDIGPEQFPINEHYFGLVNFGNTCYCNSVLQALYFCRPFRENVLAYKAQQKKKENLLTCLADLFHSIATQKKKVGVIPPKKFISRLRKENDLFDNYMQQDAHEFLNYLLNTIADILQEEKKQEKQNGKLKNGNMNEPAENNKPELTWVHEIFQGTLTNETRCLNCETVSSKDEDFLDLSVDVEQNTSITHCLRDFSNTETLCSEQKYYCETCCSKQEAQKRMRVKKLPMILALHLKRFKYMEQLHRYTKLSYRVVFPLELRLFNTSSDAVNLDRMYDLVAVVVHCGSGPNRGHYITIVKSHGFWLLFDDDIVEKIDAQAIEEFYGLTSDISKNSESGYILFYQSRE
USP9X, sequence (Q93008 whole entry): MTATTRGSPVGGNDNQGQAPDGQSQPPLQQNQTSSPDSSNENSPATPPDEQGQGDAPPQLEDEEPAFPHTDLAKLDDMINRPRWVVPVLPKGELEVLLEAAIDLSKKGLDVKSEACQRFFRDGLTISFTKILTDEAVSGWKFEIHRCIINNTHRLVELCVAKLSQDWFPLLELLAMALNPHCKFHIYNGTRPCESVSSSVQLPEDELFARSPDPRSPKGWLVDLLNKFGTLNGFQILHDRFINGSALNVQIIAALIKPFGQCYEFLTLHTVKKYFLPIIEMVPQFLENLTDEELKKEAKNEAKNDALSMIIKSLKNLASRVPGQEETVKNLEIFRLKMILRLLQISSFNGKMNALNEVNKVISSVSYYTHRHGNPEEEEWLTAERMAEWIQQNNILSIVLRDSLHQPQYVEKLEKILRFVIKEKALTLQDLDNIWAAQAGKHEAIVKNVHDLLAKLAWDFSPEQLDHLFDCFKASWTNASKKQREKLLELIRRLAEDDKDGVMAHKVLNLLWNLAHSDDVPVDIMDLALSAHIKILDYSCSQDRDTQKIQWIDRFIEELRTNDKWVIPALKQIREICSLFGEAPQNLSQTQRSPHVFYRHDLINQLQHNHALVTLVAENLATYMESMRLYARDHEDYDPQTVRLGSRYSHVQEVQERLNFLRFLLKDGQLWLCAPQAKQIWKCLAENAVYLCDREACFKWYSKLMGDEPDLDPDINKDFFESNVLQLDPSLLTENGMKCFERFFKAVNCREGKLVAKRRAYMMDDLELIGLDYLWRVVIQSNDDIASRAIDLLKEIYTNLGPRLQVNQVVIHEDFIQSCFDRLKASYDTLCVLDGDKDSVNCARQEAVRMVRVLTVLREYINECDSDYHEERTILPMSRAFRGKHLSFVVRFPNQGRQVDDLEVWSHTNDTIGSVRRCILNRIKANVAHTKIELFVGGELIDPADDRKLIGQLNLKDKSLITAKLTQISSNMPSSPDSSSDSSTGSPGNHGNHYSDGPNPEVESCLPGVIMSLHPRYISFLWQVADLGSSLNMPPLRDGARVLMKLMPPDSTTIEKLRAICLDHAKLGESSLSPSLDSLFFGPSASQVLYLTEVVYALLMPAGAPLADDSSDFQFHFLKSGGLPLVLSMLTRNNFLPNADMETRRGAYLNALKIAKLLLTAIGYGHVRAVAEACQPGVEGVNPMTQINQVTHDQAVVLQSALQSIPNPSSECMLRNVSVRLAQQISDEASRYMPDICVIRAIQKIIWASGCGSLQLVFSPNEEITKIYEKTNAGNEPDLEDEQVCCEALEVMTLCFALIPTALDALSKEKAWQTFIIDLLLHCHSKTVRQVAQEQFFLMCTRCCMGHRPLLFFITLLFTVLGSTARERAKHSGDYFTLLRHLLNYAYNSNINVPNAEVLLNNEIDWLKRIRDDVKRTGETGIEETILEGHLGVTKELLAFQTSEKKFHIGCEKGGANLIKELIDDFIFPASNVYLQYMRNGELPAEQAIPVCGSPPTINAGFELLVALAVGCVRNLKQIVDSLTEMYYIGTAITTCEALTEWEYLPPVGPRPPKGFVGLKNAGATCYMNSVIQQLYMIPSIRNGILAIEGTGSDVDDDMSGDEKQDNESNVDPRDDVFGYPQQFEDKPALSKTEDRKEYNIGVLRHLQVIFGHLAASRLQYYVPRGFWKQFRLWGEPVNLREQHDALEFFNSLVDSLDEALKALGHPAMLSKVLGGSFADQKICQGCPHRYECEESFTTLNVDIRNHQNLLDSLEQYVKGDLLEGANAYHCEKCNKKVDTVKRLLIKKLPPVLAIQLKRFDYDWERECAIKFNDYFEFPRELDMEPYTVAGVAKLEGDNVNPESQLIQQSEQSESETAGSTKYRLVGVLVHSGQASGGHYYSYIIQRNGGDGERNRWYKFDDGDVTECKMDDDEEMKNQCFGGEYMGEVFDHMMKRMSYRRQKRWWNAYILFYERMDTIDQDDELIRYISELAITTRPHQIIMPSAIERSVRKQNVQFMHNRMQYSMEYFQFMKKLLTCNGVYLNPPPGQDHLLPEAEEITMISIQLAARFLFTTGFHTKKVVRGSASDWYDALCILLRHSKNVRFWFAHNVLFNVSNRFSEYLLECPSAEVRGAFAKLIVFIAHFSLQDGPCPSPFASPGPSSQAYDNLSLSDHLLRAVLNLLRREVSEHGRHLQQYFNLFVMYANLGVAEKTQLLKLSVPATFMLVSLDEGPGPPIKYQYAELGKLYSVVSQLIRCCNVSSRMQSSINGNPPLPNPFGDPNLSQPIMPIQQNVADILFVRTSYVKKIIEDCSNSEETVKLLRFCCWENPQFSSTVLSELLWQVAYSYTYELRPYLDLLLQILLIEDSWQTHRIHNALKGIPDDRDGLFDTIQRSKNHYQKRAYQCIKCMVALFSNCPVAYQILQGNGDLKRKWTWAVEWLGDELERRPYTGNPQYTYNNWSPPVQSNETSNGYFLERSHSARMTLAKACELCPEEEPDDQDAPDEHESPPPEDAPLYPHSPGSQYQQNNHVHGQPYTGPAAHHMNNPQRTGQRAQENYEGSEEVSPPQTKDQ
UniProt O00487, sequence (O00487 whole entry): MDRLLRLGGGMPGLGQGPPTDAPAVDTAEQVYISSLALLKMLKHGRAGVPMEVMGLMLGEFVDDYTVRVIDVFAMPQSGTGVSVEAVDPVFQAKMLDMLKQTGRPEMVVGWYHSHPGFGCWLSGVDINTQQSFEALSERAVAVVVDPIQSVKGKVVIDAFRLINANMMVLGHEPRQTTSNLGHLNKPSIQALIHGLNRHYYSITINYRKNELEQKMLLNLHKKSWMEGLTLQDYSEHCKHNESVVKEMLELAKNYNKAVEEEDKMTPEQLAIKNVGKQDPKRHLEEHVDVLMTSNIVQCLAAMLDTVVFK

O=C(CCl)NCCC1=CCCCC1
inactive: USP42 0.91 | USP46 -0.0411 | USP47 -0.145 | USP48 0.0648 | USP5 0.0523 | USP54 0.116 | USP7 -0.402 | USP8 0.244 | USP9X -0.0639 | UniProt O00487 -0.0958
